Bioassay records: PubChem, Broad Institute
EBV LMP1 NFkB: inhibitors of Epstein-Barr LMP1-induced NF-kappaB reporter; AID 504558; inhibition, % at 12.5 µM; LMP1-induced NF-kappaB luciferase reporter cells, luminescence; 350,000 compounds, 0.69% hits; in the data active means inhibition above about 41%;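 further: 0% = neutral control wells and 100% = reference inhibitor control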
N-glyco inh: blocks N-linked glycosylation in D54 reporter cells; D54 ERlucT glycosylation luciferase reporter, 24 h; percent of 100 nM tunicamycin response; reporter increase, % at 12.5 µM; 360,000 compounds, 0.23% hits; AID 588692;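 active means mean luciferase reporter signal, scaled so untreated is 0 and the glycosylation-blocking control 100, at or above a set limit in every replicate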;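 further: luciferase carries N-glycosylation sites so blocking glycosylation raises the light; 0% = median of neutral control wells and 100% = median of 100 nM tunicamycin wells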
Shn3 inh set2: inhibitors of Schnurri-3 3'UTR reporter in osteoblasts. inhibition, % at 12.5 µM. Clone20 osteoblast Shn3 3'UTR firefly luciferase, 24 h. AID 588674. 360,000 compounds, 0.52% hits;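 active means mean inhibition of at least 75% with every replicate also reaching 75%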;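 further: 0% = median of neutral control wells and 100% = pilot-screen positive control compound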
NSD2 HMT inh: NSD2 (human) methyltransferase inhibition; O96028; NSD2 peptide methylation, AlphaScreen, 120 min; inhibition, % at 12.5 µM; 310,000 compounds, 0.54% hits; AID 743445; in the data active means inhibition above about 50%
PAX8 inh HTS: inhibitors of PAX8 transcriptional activity in RMG-I cells; RMG-I TPO-luciferase reporter, SteadyGlo, 24 h; inhibition, % at 12.6 µM; 360,000 compounds, 1.2% hits; AID 652154;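 active means mean replicate inhibition at least 60% with every replicate also reaching 60%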;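 further: luciferase light reporting Pax8 driven TPO promoter activity; plate controls were median of neutral control wells for no effect and mitoxantrone controls for full effect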
HIV Env fusion: blocks HIV Env-driven cell-cell fusion | 360,000 compounds, 1.1% hits | inhibition, % at 12.3 µM | AID 651610 | HeLa-JRFL Env/CEM21 cell fusion, luciferase;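 active means mean replicate inhibition score of at least 50 and every replicate individually at or above 50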;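 further: 0% = plate neutral controls and 100% = maraviroc near 300 nM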
Starred values were filed as active, the others as inactive; [ ] = dose if it differs, or a comment. Rows were chosen to be rich in hits. Some 2.8% of all compounds tested hit in one or more screens of this group.

CCC[C@@H](CN[C@@H](CNC)C(C)C)NCCCCc1ccccc1 was read as EBV LMP1 NFkB -2, N-glyco inh -5, Shn3 inh set2 55, PAX8 inh HTS 14 and HIV Env fusion -2.
Screening COCC(=O)N1C[C@@H](C)[C@@H](OC)CN(C)C(=O)c2ccc(NC(=O)c3cc(C)on3)cc2OC[C@H]1C returned PAX8 inh HTS -10.
COc1ccc(-c2cn(C[C@@H](Cc3ccccc3)NC(=O)Nc3ccccc3)nn2)cc1OC was read as PAX8 inh HTS -11 and HIV Env fusion -3[16.7 µM].
COc1ccccc1NC(=O)CCCCCN1C(=O)c2cccc([N+](=O)[O-])c2C1=O was read as EBV LMP1 NFkB 4, N-glyco inh 0, Shn3 inh set2 2, NSD2 HMT inh 1, PAX8 inh HTS 12 and HIV Env fusion 1.
Screening COc1ccccc1NC(=O)Nc1nc(C(N)Cc2ccc(C(F)(F)F)cc2)cs1 (stereo not drawn) returned N-glyco inh -10, Shn3 inh set2 82*, NSD2 HMT inh 0, PAX8 inh HTS -2 and HIV Env fusion -26.
For Cc1nn(C)cc1C(=O)Nc1cc(Oc2ccc(Cl)cc2)cc([N+](=O)[O-])c1 the results were EBV LMP1 NFkB -3, N-glyco inh 1, Shn3 inh set2 0 and NSD2 HMT inh -1.
`Cc1nnc(SCC(=O)Nc2nsc(-c3ccccc3)n2)s1` gave EBV LMP1 NFkB 2, N-glyco inh -5, Shn3 inh set2 -13, NSD2 HMT inh 1 and HIV Env fusion 57*.
`O=C(NNc1ccccn1)C(c1ccccc1)c1ccccc1` gave EBV LMP1 NFkB -3, N-glyco inh 1, Shn3 inh set2 -5, NSD2 HMT inh 0, PAX8 inh HTS 23 and HIV Env fusion -3.
CC(C)(C)c1ccc(S(=O)(=O)/N=C2\C=C(NS(=O)(=O)c3ccccc3)C(=O)c3ccccc32)cc1 was read as EBV LMP1 NFkB 2, N-glyco inh 2, Shn3 inh set2 -7, NSD2 HMT inh 108*, PAX8 inh HTS 0 and HIV Env fusion 29.
CN1C(=O)c2cc(NC(=O)C3CC3)ccc2OC[C@@H]2O[C@H](CC(=O)NCc3ccccc3F)CC[C@@H]21 was read as PAX8 inh HTS -5.
`C[C@@H]1CCCCO[C@@H](CN(C)C(=O)Nc2cccc3ccccc23)[C@@H](C)CN([C@H](C)CO)C(=O)c2cc(NC(=O)Nc3ccccc3)ccc2O1` gave PAX8 inh HTS 12 and HIV Env fusion -7[16.7 µM].
For C[C@H](CO)N1C[C@H](C)[C@@H](CN(C)C(=O)Nc2cccc(Cl)c2Cl)OCc2ccccc2-c2ccccc2C1=O the results were PAX8 inh HTS 5.
C[C@@H]1CN([C@@H](C)CO)C(=O)Cc2cc(NC(=O)NC3CCCCC3)ccc2O[C@H]1CN(C)Cc1ccc(Cl)c(Cl)c1 was read as PAX8 inh HTS 20 and HIV Env fusion 16[16.7 µM].
Screening COc1cccc(-c2cc3nc(-c4ccccc4)cc(N4CCN(C(=O)c5ccoc5)CC4)n3n2)c1 returned EBV LMP1 NFkB 8, N-glyco inh -11, Shn3 inh set2 60, PAX8 inh HTS 68* and HIV Env fusion 17.
For Cn1nc(-c2ccc(N3CCOCC3)c(NS(=O)(=O)c3ccc(Cl)cc3)c2)c2ccccc2c1=O the results were EBV LMP1 NFkB 4, N-glyco inh 7, Shn3 inh set2 -59 and NSD2 HMT inh 0.
`O=C(N/N=C/c1sc(N2CCOCC2)nc1-c1ccccc1)c1ccc(O)cc1` gave EBV LMP1 NFkB -4, N-glyco inh 24, Shn3 inh set2 -1, NSD2 HMT inh -1, PAX8 inh HTS -11 and HIV Env fusion -15.
Screening CC(Cc1cccs1)NC(=O)Nc1ccc(F)cc1 (stereo not drawn) returned EBV LMP1 NFkB -15, N-glyco inh -1, Shn3 inh set2 89* and HIV Env fusion -10.
C[C@H]1CN([C@@H](C)CO)C(=O)c2c(c3ccccc3n2C)-c2ccccc2CO[C@H]1CN(C)S(=O)(=O)c1ccc([N+](=O)[O-])cc1 was read as PAX8 inh HTS 91*.
COc1cccc(/C=N/Nc2ccc([N+](=O)[O-])cn2)c1O was read as EBV LMP1 NFkB 52*, N-glyco inh -21, Shn3 inh set2 79, NSD2 HMT inh -1, PAX8 inh HTS 91* and HIV Env fusion 34.
`O=S(=O)(N[C@H]1CC[C@H](CCn2cc(-c3ccccn3)nn2)O[C@@H]1CO)c1cccc(F)c1` gave PAX8 inh HTS 3 and HIV Env fusion -16[16.7 µM].
Screening C[C@@H]1CN([C@H](C)CO)C(=O)c2cc(NC(=O)Nc3ccc(F)cc3)ccc2O[C@H]1CN(C)Cc1ccc(C(F)(F)F)cc1 returned PAX8 inh HTS 68*.
O=C(COC(=O)c1ccc[nH]c1=O)Nc1ccc(N2CCCCC2)cc1 was read as EBV LMP1 NFkB 46*, N-glyco inh -3, Shn3 inh set2 79, NSD2 HMT inh -4, PAX8 inh HTS 18 and HIV Env fusion 62*.
`Cc1ccc(S(=O)(=O)N(C)C[C@@H]2Oc3ccc(NC(=O)CCCCCC(=O)Nc4ccccc4N)cc3CC(=O)N([C@H](C)CO)C[C@@H]2C)cc1` gave PAX8 inh HTS 4 and HIV Env fusion 72*[16.7 µM].
O=C(CCN1CCCCC1)N[C@@H]1CC[C@@H](CCNS(=O)(=O)c2ccc(Cl)cc2)O[C@H]1CO was read as PAX8 inh HTS -2 and HIV Env fusion 1[16.7 µM].
For C[C@H]1CN([C@@H](C)CO)C(=O)Cc2cc(NC(=O)Cn3cnnn3)ccc2O[C@H]1CN(C)Cc1ccc(C(F)(F)F)cc1 the results were PAX8 inh HTS -53 and HIV Env fusion 92*[16.7 µM].
Screening Cc1ccc(S(=O)(=O)/N=C2\C=C(Nc3cccc(C(=O)O)c3)C(=O)c3ccccc32)c(C)c1 returned EBV LMP1 NFkB -13, N-glyco inh 6, Shn3 inh set2 5, NSD2 HMT inh 117*, PAX8 inh HTS 10 and HIV Env fusion -23.
CC(=O)N(C(C)=O)N1C(=O)c2cccc3c(N4CCOCC4)ccc(c23)C1=O was read as EBV LMP1 NFkB -4, N-glyco inh -3, Shn3 inh set2 -5, NSD2 HMT inh -1, PAX8 inh HTS -13 and HIV Env fusion -10.
Screening Cc1ccc(C(=O)CC(=O)c2cccc(F)c2)c(O)c1 returned EBV LMP1 NFkB 5, N-glyco inh 4, Shn3 inh set2 33, NSD2 HMT inh 0 and HIV Env fusion 61*.
COC1C=CC=C(C)C(=O)NC2=CC(=O)C(N)=C(CC(C)CC(OC)C(O)C(C)C=C(C)C1OC(N)=O)C2=O (stereo not drawn) was read as EBV LMP1 NFkB 72*, N-glyco inh -8, Shn3 inh set2 87*, NSD2 HMT inh 42, PAX8 inh HTS 41 and HIV Env fusion 29.
COc1ccc(CN(C)C[C@@H]2Oc3c(NC(=O)Nc4c(C)noc4C)cccc3C(=O)N([C@H](C)CO)C[C@H]2C)cc1 was read as PAX8 inh HTS -7.
